# Results from PubChem BioAssay (EPA / NIEHS).
# The source holds several records for some structures; these can differ, active in one and inactive in another. Calls of active or inactive are those of the source. How the source made its calls: active means hit-call score of the fitted dose curve at least 0.9, where 1 is the maximum; inactive means score below 0.9.
# Assay: BSK_BT_PBMCCytotoxicity: PBMC Cytotoxicity Assessment in the BioMAP Diversity Plus: BT Assay (AID 2284225);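 further: PBMC viability measured by Alamar Blue dye reduction fluorescence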
# Details: primary human B cells with PBMC
# Summary of the method: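 Primary human co-culture of B cells and PBMC, pre-dosed 1 h then activated with SEB and TSST-1. Cytotoxicity is taken from Alamar Blue dye reduction, added for 6 h at the end of a 90 h incubation.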
Structure (SMILES),AC50,outcome
CCCCCCCCCCCCCCCCCC[N+](C)(C)Cc1ccccc1,4.83 µM (active),–
Cc1cccc2c1ccc1ccccc12,–,inactive
COc1cccc(O)c1,–,inactive
C=CC(C)(CCC=C(C)C)OC(C)=O (centres undefined),–,inactive
O=P(O)(O)CCC(F)(F)C(F)(F)C(F)(F)C(F)(F)C(F)(F)C(F)(F)C(F)(F)C(F)(F)F,–,inactive
CCCCC(CC)C(=O)OCCOCCOCCOCCOC(=O)C(CC)CCCC (centres undefined),–,inactive
Oc1cc2ccccc2cc1O,–,inactive
CC[N+](CC)(CC)Cc1ccccc1,–,inactive
CCCCCc1ccc(O)cc1,–,inactive
O=C(O)CCC(F)(F)C(F)(F)C(F)(F)C(F)(F)C(F)(F)C(F)(F)F,23.6 µM (active),inactive
O=C(O)C(F)(F)OC(F)(F)C(F)(F)OC(F)(F)C(F)(F)OC(F)(F)C(F)(F)C(F)(F)C(F)(F)F,–,inactive
CN(C)c1ccc(C(=C2C=CC(=[N+](C)C)C=C2)c2ccccc2)cc1,0.993 µM (active),–
CC(C)(C)c1ccc(O)c(O)c1,25.2 µM (active),–
C[C@]12CC[C@@H]3c4ccc(O)cc4CC[C@H]3[C@@H]1C[C@@H](O)[C@@H]2O,–,inactive
O=C(NCc1ncc(C(F)(F)F)cc1Cl)c1c(Cl)cccc1Cl,–,inactive
NC(=NCCCCCCN=C(N)/N=C(\N)Nc1ccc(Cl)cc1)/N=C(\N)Nc1ccc(Cl)cc1,13.7 µM (active),–
O=P(O)(O)CCC(F)(F)C(F)(F)C(F)(F)C(F)(F)C(F)(F)C(F)(F)F,12.2 µM (active),inactive
COc1cc(OC)nc(NC(=O)NS(=O)(=O)Nc2ccccc2C(=O)N(C)C)n1,–,inactive
Cc1ccc(C(=O)c2ccccc2)cc1,–,inactive
C=CC(=O)OCCC(F)(F)C(F)(F)C(F)(F)C(F)(F)C(F)(F)C(F)(F)C(F)(F)C(F)(F)F,–,inactive
O=C(O)CCC(F)(F)C(F)(F)C(F)(F)C(F)(F)C(F)(F)F,–,inactive
OCCN1CN(CCO)CN(CCO)C1,30.2 µM (active),–
